Source: the supplement of paper PMC5940239
Values without a mark were called inactive.

Test system: Madurella mycetomatis MM55
Test: percent growth relative to solvent control; higher = less inhibition, active = 20 or less
Details: 100 µM; 7 days

Row | SMILES | percent growth
1 | Cc1ccc2cc(C3NC(=O)c4ccccc4N3)c(Cl)nc2c1 (stereo not drawn) | 139%
2 | Cc1nnc(NC(=O)c2cn(-c3ccccc3)nc2-c2ccccc2C)o1 | 92.6%
3 | CC(Oc1cccc(Cl)c1)C(=O)Nc1ccc2oc(-c3ccncc3)nc2c1 (stereo not drawn) | 51.2%
4 | COc1ccc(-c2nc(-c3cccc(NC(=O)Cc4ccc(F)cc4)c3)no2)cc1OC | 95%
5 | CCn1ncc2c(NC3CCOCC3)c(CNC(=O)c3ccnn3C)c(C)nc21 | 142%
6 | O=C(c1[nH]nc2c1CCCC2)N1CCN(Cc2ccc3c(c2)OCO3)CC1 | 81.8%
7 | COc1cccc(NC(=O)c2c(NC(=O)c3cccnc3)sc3c2CCC3)c1 | 50.9%
8 | O=C(Nc1ccc2c(c1)B(O)OC2)c1ccccc1C(F)(F)F | 150%
9 | Cc1ccc(-c2cc(C(=O)Nc3cccnc3)c3cc(Br)ccc3n2)cc1 | 90.5%
10 | COc1cc(C(F)(F)F)nc2ccc(C)c(N)c12 | 77.1%
11 | NS(=O)(=O)c1cncc(-c2ccc3nccc(-c4cn[nH]c4)c3n2)c1 | 143%
12 | COc1ccc2nc(C)cc(OCC(=O)NCc3ccccc3)c2c1 | 83.4%
13 | CC(C)(C)CN1C(=O)C(c2ccccc2)(c2ccccc2)N=C1N | 66.1%
14 | CNC1C(OC2C(OC3C(O)C(O)C(NC(=N)N)C(O)C3NC(=N)N)OC(C)C2(O)C=O)OC(CO)C(O)C1O (stereo not drawn) | 119%
15 | CC1CC1C(=O)NC1CCN(CC2(c3ccccc3)CCCCC2)CC1 (stereo not drawn) | 92.9%
16 | CCOC(=O)c1noc(N)c1-c1ccccc1 | 87.2%
17 | O=C(CCC1CCCCC1)Nc1cccc(-c2nnc(-c3ccco3)o2)c1 | 96.1%

Row | SMILES | percent growth
18 | COc1ccc(-c2cnc3ccc(NCc4ccc(S(N)(=O)=O)cc4)nn23)cn1 | 86.7%
19 | CCOc1ccccc1C(=O)Nc1cccc(-c2nc3ncccn3c2C)c1 | 97.2%
20 | FC(F)(F)c1cnc(Sc2nnc(-c3ccncc3)o2)c(Cl)c1 | 82.4%
21 | Cc1nc2ccccn2c1C(=O)NCc1ccc(Cl)cc1 | 33.1%
22 | CNc1cc(C)nc(C2CN(C(=O)c3n[nH]c4ccccc34)CCO2)c1 (stereo not drawn) | 103%
23 | Cc1nn(C)cc1C(C)Nc1nncc(-c2ccc(C(F)(F)F)cc2)n1 (stereo not drawn) | 61.9%
24 | FC(F)(F)c1cccc(-c2nc3c(NCc4ccncc4)nccc3[nH]2)c1 | 72.4%
25 | CN1CCN(S(=O)(=O)c2ccc(-c3ccc4c(Nc5ncc(Cl)cn5)ccnc4c3)cc2)CC1 | 98.9%
26 | N#Cc1ccc(-c2cnc(N)c(-c3ccc(C(N)=O)cc3)n2)cc1 | 64.5%
27 | c1ccc(Oc2ccc(-c3cncc(-c4ccc5[nH]ccc5c4)n3)cc2)cc1 | 92.6%
28 | CC[C@@H]([C@H](C)O)n1ncn(-c2ccc(N3CCN(c4ccc(OC[C@@H]5CO[C@@](Cn6cncn6)(c6ccc(F)cc6F)C5)cc4)CC3)cc2)c1=O | 0.417% (active)
29 | CCC(C)NC(=O)c1ccc(NC(=O)C2(c3ccccc3)CCCC2)cc1 (stereo not drawn) | 96.7%
30 | COc1ccc(Cn2cnc3c(-c4ccco4)nc(Cl)nc32)cc1 | 82.7%
31 | N#Cc1nc(-c2ccccc2)oc1S(=O)(=O)c1ccc(Cl)cc1 | 31.4%
32 | C[C@]1(O)C[C@@H](c2nc(-c3ccc4ccc(-c5ccccc5)nc4c3)c3c(N)nccn32)C1 | 133%
33 | CS(=O)(=O)N1CCC(CCn2nc(Cc3cccc4ccccc34)c3c(N)ncnc32)CC1 | 81.9%
